# Source: article PMC7862700, “An all-to-all approach to the identification of sequence-specific readers for epigenetic DNA modifications on cytosine”
# Columns and labels:
# Assay in all cases: DAPPL (digital affinity profiling via proximity ligation, sequencing); 10 mM Tris-HCl pH 7.5, 50 mM NaCl, 1 mM DTT, 4% glycerol, room temperature, 30 min; GST-TFs on glutathione beads, 16-mer random dsDNA library, 0.1% formaldehyde crosslink after washing; high values mean tight binding
# FEV = molecular target: T1, FEV (Homo sapiens, UniProt Q99581 1-238); details: protein: recombinant; tags: N-terminal GST; dsDNA, one strand shown
# T1 sequence: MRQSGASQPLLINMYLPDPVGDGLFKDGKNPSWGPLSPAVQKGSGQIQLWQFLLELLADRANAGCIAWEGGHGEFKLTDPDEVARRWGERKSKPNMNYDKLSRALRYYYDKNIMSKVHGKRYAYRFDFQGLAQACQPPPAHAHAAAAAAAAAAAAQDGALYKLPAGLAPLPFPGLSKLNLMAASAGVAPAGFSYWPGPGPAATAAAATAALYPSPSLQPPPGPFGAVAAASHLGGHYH
# Method in brief: (§1)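 The binding signal reported is, for every hexamer, its read frequency for a factor over its read frequency for the tag-only sample. Reads came from pools of yeast-expressed, GST-fused human transcription factors on glutathione beads, barcoded with DNA and mixed with that sample, which were incubated with 200 nmole of a random double-stranded 16-mer DNA library in Tris/NaCl/DTT/glycerol buffer at room temperature for 30 min. After washing, the pools were crosslinked with 0.1% formaldehyde, proximity-ligated with BsaI/T4 ligase for 1 h at 37 °C, PCR-amplified and sequenced on an Illumina NextSeq500.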
# ETV5 = ETV5 (Homo sapiens, UniProt P41161 1-510); details: protein: recombinant; tags: N-terminal GST; dsDNA, one strand shown
# Method in brief: as §1
# HSF1 = HSF1 (Homo sapiens, UniProt Q00613 1-529); details: protein: recombinant; tags: N-terminal GST; chain copies: 3; dsDNA, one strand shown
# Method in brief: as §1
# SPIC = molecular target: T2, SPIC (Homo sapiens, UniProt Q8N5J4 1-248); details: protein: recombinant; tags: N-terminal GST; dsDNA, one strand shown
# T2 sequence: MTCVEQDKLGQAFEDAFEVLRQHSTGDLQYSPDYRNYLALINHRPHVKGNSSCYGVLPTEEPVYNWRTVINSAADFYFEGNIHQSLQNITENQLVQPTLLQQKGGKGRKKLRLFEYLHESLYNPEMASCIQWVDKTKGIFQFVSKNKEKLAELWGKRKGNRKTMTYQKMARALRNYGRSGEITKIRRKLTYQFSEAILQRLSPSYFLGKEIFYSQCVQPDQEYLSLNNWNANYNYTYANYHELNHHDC
# Method in brief: as §1
# ELF4 = ELF4 (Homo sapiens, UniProt Q99607 1-663); details: protein: recombinant; tags: N-terminal GST; dsDNA, one strand shown
# Method in brief: as §1
# ELK4 = molecular target: T3, ELK4 (Homo sapiens, UniProt P28324-2 1-405); details: protein: recombinant; tags: N-terminal GST; dsDNA, one strand shown
# T3 sequence: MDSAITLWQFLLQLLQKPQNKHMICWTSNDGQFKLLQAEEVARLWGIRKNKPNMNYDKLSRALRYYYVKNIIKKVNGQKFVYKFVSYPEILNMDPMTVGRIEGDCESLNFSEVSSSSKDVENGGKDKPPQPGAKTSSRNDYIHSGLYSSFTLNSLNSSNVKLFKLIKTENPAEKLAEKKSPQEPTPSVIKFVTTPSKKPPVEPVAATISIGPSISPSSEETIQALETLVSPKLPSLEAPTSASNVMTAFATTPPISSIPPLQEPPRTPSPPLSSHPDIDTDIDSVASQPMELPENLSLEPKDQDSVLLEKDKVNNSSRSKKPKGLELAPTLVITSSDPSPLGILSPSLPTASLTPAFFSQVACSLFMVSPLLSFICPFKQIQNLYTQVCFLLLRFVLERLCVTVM
# Method in brief: as §1
# ETV2 = molecular target: T4, ETV2 (Homo sapiens, UniProt O00321 1-342); details: protein: recombinant; tags: N-terminal GST; dsDNA, one strand shown
# T4 sequence: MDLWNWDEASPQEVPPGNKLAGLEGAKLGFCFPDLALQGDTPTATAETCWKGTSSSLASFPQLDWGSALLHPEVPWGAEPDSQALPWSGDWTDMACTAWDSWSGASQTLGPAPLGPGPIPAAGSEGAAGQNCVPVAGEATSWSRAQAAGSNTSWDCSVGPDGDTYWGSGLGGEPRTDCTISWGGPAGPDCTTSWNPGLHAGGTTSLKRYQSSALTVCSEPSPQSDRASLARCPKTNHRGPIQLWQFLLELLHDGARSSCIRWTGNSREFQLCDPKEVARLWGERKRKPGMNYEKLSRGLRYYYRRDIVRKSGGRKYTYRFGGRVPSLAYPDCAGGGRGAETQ
# Method in brief: as §1
# ELF3 = molecular target: T5, ELF3 (Homo sapiens, UniProt P78545 1-371); details: protein: recombinant; tags: N-terminal GST; dsDNA, one strand shown
# T5 sequence: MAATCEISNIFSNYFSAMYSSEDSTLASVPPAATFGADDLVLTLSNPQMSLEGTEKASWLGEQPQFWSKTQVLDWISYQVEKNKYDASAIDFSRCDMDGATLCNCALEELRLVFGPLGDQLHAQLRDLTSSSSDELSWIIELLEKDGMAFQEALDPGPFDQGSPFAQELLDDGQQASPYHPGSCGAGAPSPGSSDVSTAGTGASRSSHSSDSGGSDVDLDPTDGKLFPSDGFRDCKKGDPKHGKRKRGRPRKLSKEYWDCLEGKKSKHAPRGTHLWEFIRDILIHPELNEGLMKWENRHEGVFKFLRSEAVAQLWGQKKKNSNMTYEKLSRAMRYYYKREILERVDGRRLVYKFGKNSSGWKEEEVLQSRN
# Method in brief: as §1
# CRX = CRX (Homo sapiens, UniProt O43186 1-299); details: protein: recombinant; tags: N-terminal GST; dsDNA, one strand shown
# Method in brief: as §1
# ETV1 = ETV1 (Homo sapiens, UniProt P50549 1-477); details: protein: recombinant; tags: N-terminal GST; dsDNA, one strand shown
# Method in brief: as §1
# ERF = molecular target: T6, ERF (Homo sapiens, UniProt P50548 1-548); details: protein: recombinant; tags: N-terminal GST; dsDNA, one strand shown
# T6 sequence: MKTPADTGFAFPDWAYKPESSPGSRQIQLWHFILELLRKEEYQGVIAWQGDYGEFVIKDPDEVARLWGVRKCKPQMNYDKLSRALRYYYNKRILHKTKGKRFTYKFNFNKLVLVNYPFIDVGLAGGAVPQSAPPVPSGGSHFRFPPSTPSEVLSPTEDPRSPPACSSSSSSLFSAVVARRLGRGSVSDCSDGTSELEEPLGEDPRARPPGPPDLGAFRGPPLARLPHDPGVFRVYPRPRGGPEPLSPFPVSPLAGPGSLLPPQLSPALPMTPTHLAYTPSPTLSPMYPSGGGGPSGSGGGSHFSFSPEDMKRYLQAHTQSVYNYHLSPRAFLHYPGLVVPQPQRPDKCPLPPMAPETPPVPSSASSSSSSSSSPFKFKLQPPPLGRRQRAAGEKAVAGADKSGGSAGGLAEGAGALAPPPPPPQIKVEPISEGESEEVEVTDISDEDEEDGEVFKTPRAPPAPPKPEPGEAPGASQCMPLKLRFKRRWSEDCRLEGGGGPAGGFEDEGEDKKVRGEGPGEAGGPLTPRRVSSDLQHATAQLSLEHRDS
# Method in brief: as §1
# ETV3L = molecular target: T7, ETV3L (Homo sapiens, UniProt Q6ZN32 1-361); details: protein: recombinant; tags: N-terminal GST; dsDNA, one strand shown
# T7 sequence: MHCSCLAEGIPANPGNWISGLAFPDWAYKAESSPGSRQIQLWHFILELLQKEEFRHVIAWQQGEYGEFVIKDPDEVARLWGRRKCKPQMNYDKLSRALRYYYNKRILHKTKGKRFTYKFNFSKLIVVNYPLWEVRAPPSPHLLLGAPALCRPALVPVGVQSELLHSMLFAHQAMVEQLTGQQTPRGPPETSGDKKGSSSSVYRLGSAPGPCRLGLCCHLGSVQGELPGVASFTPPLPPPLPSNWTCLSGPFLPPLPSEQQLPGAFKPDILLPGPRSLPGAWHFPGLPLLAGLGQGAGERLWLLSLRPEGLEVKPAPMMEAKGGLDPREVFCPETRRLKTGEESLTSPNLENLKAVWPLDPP
# Method in brief: as §1
# ETS2 = molecular target: T8, ETS2 (Homo sapiens, UniProt P15036 1-469); details: protein: recombinant; tags: N-terminal GST; dsDNA, one strand shown
# T8 sequence: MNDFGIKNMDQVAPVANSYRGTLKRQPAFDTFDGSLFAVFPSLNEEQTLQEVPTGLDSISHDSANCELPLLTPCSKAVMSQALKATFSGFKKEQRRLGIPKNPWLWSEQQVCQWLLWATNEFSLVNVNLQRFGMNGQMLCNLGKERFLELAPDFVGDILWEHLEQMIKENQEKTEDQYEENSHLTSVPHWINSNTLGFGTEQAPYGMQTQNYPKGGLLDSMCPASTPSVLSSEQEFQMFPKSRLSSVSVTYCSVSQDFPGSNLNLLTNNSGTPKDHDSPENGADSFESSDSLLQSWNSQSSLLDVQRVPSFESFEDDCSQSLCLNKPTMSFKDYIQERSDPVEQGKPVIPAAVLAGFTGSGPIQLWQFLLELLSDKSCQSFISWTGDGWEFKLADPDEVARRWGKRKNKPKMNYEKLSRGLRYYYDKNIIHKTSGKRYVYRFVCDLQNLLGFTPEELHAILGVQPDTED
# Method in brief: as §1
# SPDEF = molecular target: T9, SPDEF (Homo sapiens, UniProt O95238 1-335); details: protein: recombinant; tags: N-terminal GST; dsDNA, one strand shown
# T9 sequence: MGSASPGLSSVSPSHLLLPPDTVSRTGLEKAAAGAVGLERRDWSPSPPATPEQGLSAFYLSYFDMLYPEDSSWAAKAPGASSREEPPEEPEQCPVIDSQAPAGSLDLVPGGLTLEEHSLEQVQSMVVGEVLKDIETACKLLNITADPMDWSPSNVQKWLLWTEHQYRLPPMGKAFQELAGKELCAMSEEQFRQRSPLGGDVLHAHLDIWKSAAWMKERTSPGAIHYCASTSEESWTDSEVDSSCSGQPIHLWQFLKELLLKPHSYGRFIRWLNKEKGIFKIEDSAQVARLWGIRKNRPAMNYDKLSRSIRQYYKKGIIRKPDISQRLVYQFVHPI
# Method in brief: as §1
# ETV7 = molecular target: T10, ETV7 (Homo sapiens, UniProt Q9Y603 1-341); details: protein: recombinant; tags: N-terminal GST; dsDNA, one strand shown
# T10 sequence: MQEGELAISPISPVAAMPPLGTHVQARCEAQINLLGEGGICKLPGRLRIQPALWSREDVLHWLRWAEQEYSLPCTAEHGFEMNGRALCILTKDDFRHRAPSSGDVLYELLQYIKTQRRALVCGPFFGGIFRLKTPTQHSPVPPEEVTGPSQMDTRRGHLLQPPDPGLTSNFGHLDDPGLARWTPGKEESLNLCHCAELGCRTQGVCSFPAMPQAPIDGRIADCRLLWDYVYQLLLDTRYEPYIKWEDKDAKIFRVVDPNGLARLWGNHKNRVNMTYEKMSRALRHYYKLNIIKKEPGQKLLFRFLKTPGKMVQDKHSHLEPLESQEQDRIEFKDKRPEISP
# Method in brief: as §1
# ELF5 = molecular target: T11, ELF5 (Homo sapiens, UniProt Q9UKW6-2 1-255); details: protein: recombinant; tags: N-terminal GST; dsDNA, one strand shown
# T11 sequence: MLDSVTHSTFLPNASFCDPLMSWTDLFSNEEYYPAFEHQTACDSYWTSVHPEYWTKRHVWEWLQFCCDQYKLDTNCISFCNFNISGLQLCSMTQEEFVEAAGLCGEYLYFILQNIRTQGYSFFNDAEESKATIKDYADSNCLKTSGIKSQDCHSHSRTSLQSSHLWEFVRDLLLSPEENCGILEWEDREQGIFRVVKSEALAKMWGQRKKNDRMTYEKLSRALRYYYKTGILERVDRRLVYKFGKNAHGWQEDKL
# Method in brief: as §1
# ETV3 = molecular target: T12, ETV3 (Homo sapiens, UniProt P41162-2 1-143); details: protein: recombinant; tags: N-terminal GST; dsDNA, one strand shown
# T12 sequence: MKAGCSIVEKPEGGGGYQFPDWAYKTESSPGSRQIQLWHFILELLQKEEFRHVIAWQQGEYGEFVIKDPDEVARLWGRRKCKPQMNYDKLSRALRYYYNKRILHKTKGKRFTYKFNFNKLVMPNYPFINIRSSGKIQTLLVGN
# Method in brief: as §1
# ETV6 = ETV6 (Homo sapiens, UniProt P41212 1-452); details: protein: recombinant; tags: N-terminal GST; dsDNA, one strand shown
# Method in brief: as §1
# Chain of CRX (O43186 whole entry): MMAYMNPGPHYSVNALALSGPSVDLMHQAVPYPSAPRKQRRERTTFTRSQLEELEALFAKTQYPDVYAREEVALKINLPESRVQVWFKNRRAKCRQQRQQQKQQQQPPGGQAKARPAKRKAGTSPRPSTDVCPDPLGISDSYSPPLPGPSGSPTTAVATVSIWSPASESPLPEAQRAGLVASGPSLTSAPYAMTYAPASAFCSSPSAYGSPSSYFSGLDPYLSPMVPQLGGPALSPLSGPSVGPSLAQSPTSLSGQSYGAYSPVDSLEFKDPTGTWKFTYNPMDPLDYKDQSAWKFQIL
# Chain of HSF1 (Q00613 whole entry): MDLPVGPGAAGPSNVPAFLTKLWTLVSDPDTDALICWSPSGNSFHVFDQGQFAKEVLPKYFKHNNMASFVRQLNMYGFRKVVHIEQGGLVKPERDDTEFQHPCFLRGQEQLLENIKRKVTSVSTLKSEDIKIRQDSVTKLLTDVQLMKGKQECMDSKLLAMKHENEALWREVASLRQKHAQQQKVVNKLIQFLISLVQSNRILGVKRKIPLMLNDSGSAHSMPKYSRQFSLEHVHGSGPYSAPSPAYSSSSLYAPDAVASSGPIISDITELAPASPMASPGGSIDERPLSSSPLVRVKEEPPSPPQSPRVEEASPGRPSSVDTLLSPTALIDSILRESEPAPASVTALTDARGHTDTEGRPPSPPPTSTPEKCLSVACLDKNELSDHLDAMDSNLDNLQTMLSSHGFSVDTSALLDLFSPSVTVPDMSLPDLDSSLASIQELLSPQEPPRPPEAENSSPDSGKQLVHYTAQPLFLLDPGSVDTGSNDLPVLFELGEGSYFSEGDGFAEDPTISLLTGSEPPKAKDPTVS
# Chain of ETV1 (P50549 whole entry): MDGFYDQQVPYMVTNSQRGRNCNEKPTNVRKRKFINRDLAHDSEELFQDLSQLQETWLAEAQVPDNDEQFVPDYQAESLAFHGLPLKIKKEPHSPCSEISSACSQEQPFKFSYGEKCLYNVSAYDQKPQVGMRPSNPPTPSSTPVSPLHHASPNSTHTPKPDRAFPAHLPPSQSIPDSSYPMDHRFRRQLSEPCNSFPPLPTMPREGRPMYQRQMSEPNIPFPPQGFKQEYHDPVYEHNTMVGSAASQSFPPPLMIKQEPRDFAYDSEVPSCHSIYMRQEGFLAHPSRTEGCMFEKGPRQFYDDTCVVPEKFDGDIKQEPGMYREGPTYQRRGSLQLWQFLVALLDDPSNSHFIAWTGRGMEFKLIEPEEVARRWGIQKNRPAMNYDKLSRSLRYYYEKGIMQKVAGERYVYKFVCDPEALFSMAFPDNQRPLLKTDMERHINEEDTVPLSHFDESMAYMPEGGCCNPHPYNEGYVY
# Chain of ETV6 (P41212 whole entry): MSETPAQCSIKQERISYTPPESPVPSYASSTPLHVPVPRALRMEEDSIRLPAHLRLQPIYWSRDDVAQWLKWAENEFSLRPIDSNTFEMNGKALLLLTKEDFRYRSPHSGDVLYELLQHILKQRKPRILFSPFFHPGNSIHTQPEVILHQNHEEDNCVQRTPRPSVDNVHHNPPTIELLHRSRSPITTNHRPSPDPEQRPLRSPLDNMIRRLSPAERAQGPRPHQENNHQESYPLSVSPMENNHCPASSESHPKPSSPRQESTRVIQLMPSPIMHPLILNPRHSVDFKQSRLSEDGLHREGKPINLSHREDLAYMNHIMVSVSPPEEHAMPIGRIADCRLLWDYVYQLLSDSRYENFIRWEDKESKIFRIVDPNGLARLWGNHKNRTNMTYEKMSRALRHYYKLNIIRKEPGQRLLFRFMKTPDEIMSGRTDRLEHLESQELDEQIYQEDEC
# Chain of ETV5 (P41161 whole entry): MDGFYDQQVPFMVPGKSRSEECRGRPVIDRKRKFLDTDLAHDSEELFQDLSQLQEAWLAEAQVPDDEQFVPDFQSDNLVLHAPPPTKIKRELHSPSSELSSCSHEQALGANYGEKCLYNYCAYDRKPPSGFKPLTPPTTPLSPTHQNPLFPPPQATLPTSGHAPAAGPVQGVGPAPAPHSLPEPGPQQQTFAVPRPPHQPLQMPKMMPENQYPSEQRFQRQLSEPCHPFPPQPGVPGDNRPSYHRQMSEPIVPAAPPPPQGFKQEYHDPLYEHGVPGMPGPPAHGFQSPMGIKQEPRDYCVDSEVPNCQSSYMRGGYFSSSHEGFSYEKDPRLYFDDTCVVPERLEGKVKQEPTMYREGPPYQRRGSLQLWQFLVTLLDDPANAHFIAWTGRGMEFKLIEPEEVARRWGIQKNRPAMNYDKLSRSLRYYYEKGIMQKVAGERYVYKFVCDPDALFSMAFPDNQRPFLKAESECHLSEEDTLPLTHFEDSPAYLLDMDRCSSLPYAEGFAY
# Chain of ELF4 (Q99607 whole entry): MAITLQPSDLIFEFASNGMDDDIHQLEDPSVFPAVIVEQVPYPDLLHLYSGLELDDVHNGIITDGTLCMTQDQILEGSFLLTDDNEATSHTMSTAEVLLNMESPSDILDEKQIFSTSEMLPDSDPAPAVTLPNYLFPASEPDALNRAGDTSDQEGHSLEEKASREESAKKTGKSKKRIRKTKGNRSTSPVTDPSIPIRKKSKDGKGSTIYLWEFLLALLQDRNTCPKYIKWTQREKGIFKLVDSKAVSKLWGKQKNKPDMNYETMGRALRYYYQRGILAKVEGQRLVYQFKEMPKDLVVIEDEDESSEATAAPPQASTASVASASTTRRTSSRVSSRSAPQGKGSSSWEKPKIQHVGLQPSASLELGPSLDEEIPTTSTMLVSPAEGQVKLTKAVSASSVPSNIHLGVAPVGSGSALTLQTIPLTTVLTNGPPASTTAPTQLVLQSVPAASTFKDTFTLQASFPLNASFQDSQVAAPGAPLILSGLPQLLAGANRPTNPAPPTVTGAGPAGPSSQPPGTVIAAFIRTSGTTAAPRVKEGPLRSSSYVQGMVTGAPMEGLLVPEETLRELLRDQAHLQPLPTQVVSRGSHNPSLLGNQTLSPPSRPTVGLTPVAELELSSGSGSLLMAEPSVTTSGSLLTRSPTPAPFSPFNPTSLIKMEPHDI
sequence,measurement,setting,value
TCCATT,binding signal,FEV,"1.31 fold enrichment (6-mer frequency, TF over GST control)"
same,binding signal,ETV5,"1.36 fold enrichment (6-mer frequency, TF over GST control)"
same,binding signal,HSF1,"1.4 fold enrichment (6-mer frequency, TF over GST control)"
same,binding signal,SPIC,"1.31 fold enrichment (6-mer frequency, TF over GST control)"
same,binding signal,ELF4,"1.29 fold enrichment (6-mer frequency, TF over GST control)"
same,binding signal,ELK4,"1.37 fold enrichment (6-mer frequency, TF over GST control)"
same,binding signal,ETV2,"1.19 fold enrichment (6-mer frequency, TF over GST control)"
same,binding signal,ELF3,"1.27 fold enrichment (6-mer frequency, TF over GST control)"
same,binding signal,CRX,"1.35 fold enrichment (6-mer frequency, TF over GST control)"
same,binding signal,ETV1,"1.26 fold enrichment (6-mer frequency, TF over GST control)"
same,binding signal,ERF,"1.23 fold enrichment (6-mer frequency, TF over GST control)"
same,binding signal,ETV3L,"1.22 fold enrichment (6-mer frequency, TF over GST control)"
same,binding signal,ETS2,"1.28 fold enrichment (6-mer frequency, TF over GST control)"
same,binding signal,SPDEF,"1.2 fold enrichment (6-mer frequency, TF over GST control)"
same,binding signal,ETV7,"1.26 fold enrichment (6-mer frequency, TF over GST control)"
same,binding signal,ELF5,"1.2 fold enrichment (6-mer frequency, TF over GST control)"
same,binding signal,ETV3,"1.37 fold enrichment (6-mer frequency, TF over GST control)"
same,binding signal,ETV6,"1.29 fold enrichment (6-mer frequency, TF over GST control)"
